Measured values as given in PubChem BioAssay (EPA / NIEHS).
Inconclusive results are not listed. The source made the active and inactive calls. The calls were made as follows, unless noted: active = hit-call score of the fitted dose curve at least 0.9, where 1 is the maximum; inconclusive = response in the unintended direction; inactive = score below 0.9.

Legend:
[1] = read-out: Intercellular Adhesion Molecule 1 (ICAM1), ICAM1 (gene 3383); experiment: BSK_3C_ICAM1: BioMAP Diversity Plus: 3C Assay for Intercellular Adhesion Molecule 1 (ICAM1) Biomarker Activity (AID 2283003; active = hit-call score of the fitted dose curve at least 0.9, where 1 is the maximum; inactive = score below 0.9); details: primary human endothelial cells (HUVEC); actives raise or lower the signal
Method in brief: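 ELISA readout of ICAM1 in human umbilical vein endothelial cells in the 3C system, taken 24 h post-dose. Gain or loss of signal versus DMSO was fitted in both directions, with SRB total-protein staining run in parallel.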

[2] = molecular target: human Retinoic Acid Receptor beta (RARb), RARB (gene 5915) (UniProt P10826); experiment: ATG_RARb_TRANS: Attagene TRANS-FACTORIAL HepG2 Assay for human Retinoic Acid Receptor beta (AID 2283004)
Method in brief: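 Fluorescent capillary-electrophoresis detection of GAL4-UAS reporter mRNA defines the endpoint, with induction over DMSO-treated wells scored as activity. Transiently transfected human hepatoma HepG2 cells expressing exogenous NR–Gal4 proteins are exposed to test chemicals for 24 h.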

[3] = molecular target: Retinoic acid receptor alpha (Homo sapiens) (UniProt P10276); experiment: ATG_RARa_TRANS: Attagene TRANS-FACTORIAL HepG2 Assay for human Retinoic Acid Receptor alpha (RARa) (AID 2283005)
Method in brief: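 HepG2 transiently transfected with multiplex GAL4-UAS reporter units including a human RARa–GAL4 chimera; 24 h compound exposure. Reporter mRNA quantified by RT-PCR, 6-FAM labeling and capillary electrophoresis; gain of signal versus DMSO.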

[4] = BSK_3C_Proliferation: Cell Proliferation Assessment in the BioMAP Diversity Plus: 3C Assay (AID 2283006; active = hit-call score of the fitted dose curve at least 0.9, where 1 is the maximum; inactive = score below 0.9;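 as to AC50: potency may reflect either rise or fall in cell number versus DMSO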); details: primary human endothelial cells (HUVEC)
Method in brief: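 Proliferation as total protein: sulforhodamine B (0.1%) stain of TCA-fixed subconfluent human umbilical vein endothelial cells, absorbance 560 nm, 48 h after dosing. Activity fitted in both directions against DMSO baseline.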

[5] = molecular target: Peroxisome proliferator-activated receptor gamma (Homo sapiens) (UniProt P37231); experiment: ATG_PPARg_TRANS: Attagene TRANS-FACTORIAL HepG2 Assay for human Peroxisome Proliferator-activated Receptor-gamma (PPARg) (AID 2283007)
Method in brief: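 HepG2 cells are transiently transfected with GAL4-UAS reporter units driven by chimeric NR-Gal4 fusions and dosed for 24 h. Reporter mRNA is quantified by RT-PCR, 6-FAM labelling, HpaI digestion and capillary electrophoresis. Induction is scored against DMSO.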

[6] = molecular target: Nuclear receptor subfamily 1 group I member 2 (Homo sapiens) (UniProt O75469); experiment: ATG_PXR_TRANS: Attagene TRANS-FACTORIAL HepG2 Assay for human Pregnane X Receptor (PXR) (AID 2283008)
Method in brief: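 Transient HepG2 transfectants carrying multiplexed reporter transcription units; PXR activity read through a Gal4 chimera. 24 h exposure. RT-PCR/CE fluorescence; upward curve fit referenced to DMSO.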

[7] = molecular target: human Retinoic Acid Receptor gamma (RARg), RARG (gene 5916) (UniProt P13631); experiment: ATG_RARg_TRANS: Attagene TRANS-FACTORIAL HepG2 Assay for human Retinoic Acid Receptor gamma (RARg) (AID 2283009)
Method in brief: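 Transactivation of exogenous RARg-Gal4 fusion measured as reporter transcript induction after 24 h in transfected HepG2 cells. RNA reverse-transcribed, amplified, fluorescently labeled and resolved by capillary electrophoresis; increase relative to DMSO.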

[8] = molecular target: Retinoic acid receptor RXR-alpha (Homo sapiens) (UniProt P19793); experiment: ATG_RXRa_TRANS: Attagene TRANS-FACTORIAL HepG2 Assay for human Retinoid X Receptor alpha (RXRa) (AID 2283012)
Method in brief: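 TRANS format reporting activity of exogenous RXRa-Gal4 chimera in transiently transfected HepG2, 24 h exposure. Reporter transcripts quantified by RT-PCR with capillary electrophoresis, with gain of signal scored relative to DMSO.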

[9] = molecular target: human Retinoid X Receptor beta (RXRb), RXRB (gene 6257) (UniProt P28702); experiment: ATG_RXRb_TRANS: Attagene TRANS-FACTORIAL HepG2 Assay for human Retinoid X Receptor beta (RXRb) (AID 2283013)
Method in brief: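 Readout is reporter transcript induction after 24 h dosing. It is measured by RT-PCR of total RNA followed by fluorescent capillary electrophoresis. HepG2 liver cells carry transfected multiple reporter units driven by an exogenous RXRb-Gal4 fusion; activity is relative to DMSO.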

[10] = molecular target: human Thyroid Receptor alpha (THRa1), THRA (gene 7067) (UniProt P10827); experiment: ATG_THRa1_TRANS: Attagene TRANS-FACTORIAL HepG2 Assay for human Thyroid Receptor alpha (THRa1) (AID 2283014)
Method in brief: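 Measured here is mRNA from a GAL4-UAS reporter in transfected HepG2 cells carrying a Gal4-fused receptor, 24 h post-dose. DMSO served as negative control and baseline.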

[11] = read-out: Interleukin-1 alpha (IL1a), IL1A (gene 3552); experiment: BSK_BE3C_IL1a: BioMAP Diversity Plus: BE3C Assay for Interleukin-1 alpha (IL1a) Biomarker Activity (AID 2283016; active = hit-call score of the fitted dose curve at least 0.9, where 1 is the maximum; inactive = score below 0.9); details: primary human bronchial epithelial cells; actives raise or lower the signal
Method in brief: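 IL-1a measured by ELISA after 24 h treatment of human primary bronchial epithelial cells, with gain or loss of signal fitted versus DMSO. Parallel cultures stained with SRB gauge overt cytotoxicity.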

[12] = read-out: Monocyte Chemoattractant Protein-1 (MCP1), CCL2 (gene 6347); experiment: BSK_3C_MCP1: BioMAP Diversity Plus: 3C Assay for Monocyte Chemoattractant Protein-1 (MCP1) Biomarker Activity (AID 2283017; active = hit-call score of the fitted dose curve at least 0.9, where 1 is the maximum; inactive = score below 0.9); details: primary human endothelial cells (HUVEC); actives raise or lower the signal
Method in brief: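 Using human vascular primary endothelium, researchers measured MCP-1 by ELISA 24 h after treatment, with DMSO serving as negative control for bidirectional fitting.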

[13] = read-out: Monocyte Chemoattractant Protein-1 (MCP1), CCL2 (gene 6347); experiment: BSK_4H_MCP1: BioMAP Diversity Plus: 4H Assay for Monocyte Chemoattractant Protein-1 (MCP1) Biomarker Activity (AID 2283018; active = hit-call score of the fitted dose curve at least 0.9, where 1 is the maximum; inactive = score below 0.9); details: primary human endothelial cells (HUVEC); actives raise or lower the signal
Method in brief: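 ELISA of MCP-1 (CCL2) 24 h after chemical dosing of HUVEC in the BioMAP 4H system. Gain or loss versus DMSO fitted; parallel SRB staining (560 nm) tracked overt cytotoxicity.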

[14] = read-out: Human Leukocyte Antigen - DR isotype (HLADR), HLA-DRA (gene 3122); experiment: BSK_3C_HLADR: BioMAP Diversity Plus: 3C Assay for Human Leukocyte Antigen - DR isotype (HLADR) Biomarker Activity (AID 2283019; active = hit-call score of the fitted dose curve at least 0.9, where 1 is the maximum; inactive = score below 0.9); details: primary human endothelial cells (HUVEC); actives raise or lower the signal
Method in brief: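 Compound added to primary HUVEC cultures, 24 h incubation, then HLA-DR determined by ELISA; endpoint derived by bidirectional fitting relative to DMSO negative control.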

[15] = read-out: Interleukin-8 (IL8), CXCL8 (gene 3576); experiment: BSK_3C_IL8: BioMAP Diversity Plus: 3C Assay for Interleukin-8 (IL8) Biomarker Activity (AID 2283020; active = hit-call score of the fitted dose curve at least 0.9, where 1 is the maximum; inactive = score below 0.9); details: primary human endothelial cells (HUVEC); actives raise or lower the signal
Method in brief: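 IL-8 was measured by ELISA in HUVEC cultures 24 h after chemical dosing, with gain or loss of signal fitted relative to DMSO. Parallel SRB total-protein staining tracked overt cytotoxicity.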

[16] = molecular target: human Peroxisome Proliferator-activated Receptor delta (PPARd), PPARD (gene 5467) (UniProt Q03181); experiment: ATG_PPARd_TRANS: Attagene TRANS-FACTORIAL HepG2 Assay for human Peroxisome Proliferator-activated Receptor delta (PPARd) (AID 2283002)
Method in brief: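 HepG2 cells transiently transfected with GAL4-UAS multiplexed reporter units driven by exogenous chimeric NR-GAL4 proteins; 24 h compound exposure. Reporter mRNA measured by RT-PCR, 6-FAM primer extension, HpaI digestion and capillary electrophoresis; gain of signal fitted relative to DMSO.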

[17] = molecular target: human RAR-related Orphan Receptor gamma (RORg), RORC (gene 6097) (UniProt P51449); experiment: ATG_RORg_TRANS: Attagene TRANS-FACTORIAL HepG2 Assay for human RAR-related Orphan Receptor gamma (RORg) (AID 2283011)
Method in brief: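 Chimeric RORg-Gal4 transactivation in transfected HepG2; 24 h exposure; RT-PCR/capillary electrophoresis readout of reporter mRNA, DMSO baseline.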

[18] = molecular target: human RAR-related Orphan Receptor beta (RORb), RORB (gene 6096) (UniProt Q92753); experiment: ATG_RORb_TRANS: Attagene TRANS-FACTORIAL HepG2 Assay for human RAR-related Orphan Receptor beta (RORb) (AID 2283010)
Method in brief: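 Read-out is reporter mRNA induction, quantified by RT-PCR with fluorescent capillary electrophoresis, 24 h post-dose in transiently transfected HepG2 expressing exogenous NR-Gal4 chimera. Activity fitted upward versus DMSO.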

[19] = read-out: E-selectin (Homo sapiens) (UniProt P16581); experiment: BSK_3C_Eselectin: BioMAP Diversity Plus: 3C Assay for Eselectin Biomarker Activity (AID 2283015; active = hit-call score of the fitted dose curve at least 0.9, where 1 is the maximum; inactive = score below 0.9;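 also: cell surface E-selectin protein quantified by ELISA 24 h after dosing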); details: primary human endothelial cells (HUVEC); actives raise or lower the signal
Method in brief: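 Endpoint derived by bidirectional fitting against DMSO vehicle; signal is ELISA-detected E-selectin from primary HUVEC at 24 h post-dosing, with parallel SRB staining (0.1% SRB, 560 nm) flagging cytotoxicity.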

Measured: AC50

Sequence of human Retinoid X Receptor beta (RXRb), RXRB (gene 6257) (P28702 whole entry, looked up, the tested form may be a part): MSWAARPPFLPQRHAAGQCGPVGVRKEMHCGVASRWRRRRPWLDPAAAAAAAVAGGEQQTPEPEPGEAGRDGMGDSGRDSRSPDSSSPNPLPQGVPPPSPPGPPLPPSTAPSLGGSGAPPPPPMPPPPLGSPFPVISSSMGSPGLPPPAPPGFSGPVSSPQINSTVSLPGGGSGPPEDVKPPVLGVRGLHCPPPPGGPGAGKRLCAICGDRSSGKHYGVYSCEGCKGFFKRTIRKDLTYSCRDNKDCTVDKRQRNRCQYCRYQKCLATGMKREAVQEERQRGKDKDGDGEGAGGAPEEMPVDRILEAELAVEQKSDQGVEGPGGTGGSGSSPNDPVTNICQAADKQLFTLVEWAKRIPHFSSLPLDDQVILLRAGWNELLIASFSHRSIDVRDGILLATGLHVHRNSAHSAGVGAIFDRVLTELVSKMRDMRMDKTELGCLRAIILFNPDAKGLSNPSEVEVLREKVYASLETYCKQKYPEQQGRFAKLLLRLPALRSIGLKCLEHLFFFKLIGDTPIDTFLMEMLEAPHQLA
Sequence of Retinoic acid receptor RXR-alpha (Homo sapiens) (P19793 whole entry, looked up, the tested form may be a part): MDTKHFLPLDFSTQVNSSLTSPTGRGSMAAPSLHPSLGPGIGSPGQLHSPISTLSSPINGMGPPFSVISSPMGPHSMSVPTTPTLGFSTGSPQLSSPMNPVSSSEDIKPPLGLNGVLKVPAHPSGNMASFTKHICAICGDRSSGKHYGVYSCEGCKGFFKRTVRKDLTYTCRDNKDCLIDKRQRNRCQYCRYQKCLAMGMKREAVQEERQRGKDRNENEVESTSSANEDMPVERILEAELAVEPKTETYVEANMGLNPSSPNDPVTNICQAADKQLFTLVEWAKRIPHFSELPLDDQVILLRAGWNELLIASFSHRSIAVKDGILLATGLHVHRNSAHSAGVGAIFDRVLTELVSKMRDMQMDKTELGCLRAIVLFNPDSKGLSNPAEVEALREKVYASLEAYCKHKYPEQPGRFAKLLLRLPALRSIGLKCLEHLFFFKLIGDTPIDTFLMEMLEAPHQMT
Sequence of human Peroxisome Proliferator-activated Receptor delta (PPARd), PPARD (gene 5467) (Q03181 whole entry, looked up, the tested form may be a part): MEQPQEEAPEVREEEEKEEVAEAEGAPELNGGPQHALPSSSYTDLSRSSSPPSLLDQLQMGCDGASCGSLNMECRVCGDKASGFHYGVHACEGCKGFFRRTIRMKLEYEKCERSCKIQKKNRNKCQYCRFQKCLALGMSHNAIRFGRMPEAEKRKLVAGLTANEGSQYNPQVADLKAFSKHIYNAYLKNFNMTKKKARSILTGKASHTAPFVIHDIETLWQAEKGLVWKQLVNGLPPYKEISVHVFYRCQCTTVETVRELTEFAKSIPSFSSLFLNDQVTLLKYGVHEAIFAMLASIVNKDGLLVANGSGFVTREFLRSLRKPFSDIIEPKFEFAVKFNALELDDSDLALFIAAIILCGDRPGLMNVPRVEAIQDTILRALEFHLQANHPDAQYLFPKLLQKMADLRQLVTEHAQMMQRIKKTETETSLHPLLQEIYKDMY
Sequence of human RAR-related Orphan Receptor beta (RORb), RORB (gene 6096) (Q92753 whole entry, looked up, the tested form may be a part): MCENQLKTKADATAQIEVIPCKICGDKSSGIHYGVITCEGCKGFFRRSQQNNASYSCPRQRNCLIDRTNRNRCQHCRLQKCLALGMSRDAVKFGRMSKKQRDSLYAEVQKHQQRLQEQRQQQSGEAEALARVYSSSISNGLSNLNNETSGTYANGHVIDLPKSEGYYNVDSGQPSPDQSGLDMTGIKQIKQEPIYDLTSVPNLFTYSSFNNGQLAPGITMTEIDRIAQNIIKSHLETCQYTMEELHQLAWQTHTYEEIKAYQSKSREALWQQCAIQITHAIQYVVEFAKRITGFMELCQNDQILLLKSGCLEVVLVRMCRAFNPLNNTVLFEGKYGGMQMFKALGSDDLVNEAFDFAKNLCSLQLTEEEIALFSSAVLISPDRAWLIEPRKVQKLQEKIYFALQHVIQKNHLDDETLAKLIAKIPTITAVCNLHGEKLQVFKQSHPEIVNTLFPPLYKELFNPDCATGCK
Sequence of human RAR-related Orphan Receptor gamma (RORg), RORC (gene 6097) (P51449 whole entry, looked up, the tested form may be a part): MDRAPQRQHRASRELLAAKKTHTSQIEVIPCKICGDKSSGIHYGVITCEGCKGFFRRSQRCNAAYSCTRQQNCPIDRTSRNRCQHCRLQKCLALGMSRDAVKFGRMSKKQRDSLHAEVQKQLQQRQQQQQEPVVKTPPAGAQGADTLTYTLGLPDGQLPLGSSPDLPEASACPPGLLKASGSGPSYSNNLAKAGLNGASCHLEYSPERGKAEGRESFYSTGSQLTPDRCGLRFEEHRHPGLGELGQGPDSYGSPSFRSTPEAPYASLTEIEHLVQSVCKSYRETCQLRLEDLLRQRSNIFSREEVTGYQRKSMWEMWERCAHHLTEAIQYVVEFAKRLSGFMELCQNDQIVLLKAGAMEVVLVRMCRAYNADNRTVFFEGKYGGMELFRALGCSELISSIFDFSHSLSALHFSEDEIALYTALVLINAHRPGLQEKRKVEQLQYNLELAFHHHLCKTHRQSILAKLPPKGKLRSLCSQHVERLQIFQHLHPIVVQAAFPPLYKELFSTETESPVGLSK
Sequence of human Thyroid Receptor alpha (THRa1), THRA (gene 7067) (P10827 whole entry, looked up, the tested form may be a part): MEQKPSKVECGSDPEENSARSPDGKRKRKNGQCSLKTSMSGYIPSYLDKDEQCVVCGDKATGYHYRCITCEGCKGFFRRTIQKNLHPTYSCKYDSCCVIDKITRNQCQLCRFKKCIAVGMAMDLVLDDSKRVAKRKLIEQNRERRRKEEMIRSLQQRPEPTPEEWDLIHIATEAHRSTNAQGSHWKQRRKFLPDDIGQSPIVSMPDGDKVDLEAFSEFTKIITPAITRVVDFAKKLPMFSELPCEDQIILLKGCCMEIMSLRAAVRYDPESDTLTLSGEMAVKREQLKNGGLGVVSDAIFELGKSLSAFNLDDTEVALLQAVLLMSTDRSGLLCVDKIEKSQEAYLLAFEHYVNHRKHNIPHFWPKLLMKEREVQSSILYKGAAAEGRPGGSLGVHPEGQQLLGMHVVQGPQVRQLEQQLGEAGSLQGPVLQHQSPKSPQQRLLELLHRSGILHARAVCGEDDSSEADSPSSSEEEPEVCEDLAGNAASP
Sequence of Peroxisome proliferator-activated receptor gamma (Homo sapiens) (P37231 whole entry, looked up, the tested form may be a part): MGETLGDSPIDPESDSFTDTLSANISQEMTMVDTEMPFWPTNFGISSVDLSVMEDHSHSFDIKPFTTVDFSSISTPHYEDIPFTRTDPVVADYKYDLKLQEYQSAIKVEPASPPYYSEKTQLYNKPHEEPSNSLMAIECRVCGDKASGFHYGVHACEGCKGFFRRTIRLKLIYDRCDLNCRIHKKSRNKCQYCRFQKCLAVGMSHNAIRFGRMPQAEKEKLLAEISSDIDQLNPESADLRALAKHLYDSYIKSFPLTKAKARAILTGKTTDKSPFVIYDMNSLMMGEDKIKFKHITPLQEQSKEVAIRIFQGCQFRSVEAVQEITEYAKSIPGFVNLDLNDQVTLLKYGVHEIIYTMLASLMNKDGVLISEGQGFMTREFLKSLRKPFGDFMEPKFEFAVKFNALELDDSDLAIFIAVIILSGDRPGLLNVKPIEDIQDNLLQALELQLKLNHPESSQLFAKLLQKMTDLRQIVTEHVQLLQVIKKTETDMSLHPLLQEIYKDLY
Sequence of human Retinoic Acid Receptor beta (RARb), RARB (gene 5915) (P10826 whole entry, looked up, the tested form may be a part): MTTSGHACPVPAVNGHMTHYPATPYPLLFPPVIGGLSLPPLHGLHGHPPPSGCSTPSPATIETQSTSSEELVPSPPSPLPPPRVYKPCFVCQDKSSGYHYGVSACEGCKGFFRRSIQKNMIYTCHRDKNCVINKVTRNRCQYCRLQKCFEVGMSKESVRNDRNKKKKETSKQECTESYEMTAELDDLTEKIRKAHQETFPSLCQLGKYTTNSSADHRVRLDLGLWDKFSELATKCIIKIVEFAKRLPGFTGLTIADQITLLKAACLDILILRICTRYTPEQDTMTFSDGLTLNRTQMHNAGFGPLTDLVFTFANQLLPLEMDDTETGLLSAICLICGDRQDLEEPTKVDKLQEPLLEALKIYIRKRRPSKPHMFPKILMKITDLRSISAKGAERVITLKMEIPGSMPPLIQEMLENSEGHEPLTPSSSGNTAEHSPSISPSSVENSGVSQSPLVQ
Sequence of human Retinoic Acid Receptor gamma (RARg), RARG (gene 5916) (P13631 whole entry, looked up, the tested form may be a part): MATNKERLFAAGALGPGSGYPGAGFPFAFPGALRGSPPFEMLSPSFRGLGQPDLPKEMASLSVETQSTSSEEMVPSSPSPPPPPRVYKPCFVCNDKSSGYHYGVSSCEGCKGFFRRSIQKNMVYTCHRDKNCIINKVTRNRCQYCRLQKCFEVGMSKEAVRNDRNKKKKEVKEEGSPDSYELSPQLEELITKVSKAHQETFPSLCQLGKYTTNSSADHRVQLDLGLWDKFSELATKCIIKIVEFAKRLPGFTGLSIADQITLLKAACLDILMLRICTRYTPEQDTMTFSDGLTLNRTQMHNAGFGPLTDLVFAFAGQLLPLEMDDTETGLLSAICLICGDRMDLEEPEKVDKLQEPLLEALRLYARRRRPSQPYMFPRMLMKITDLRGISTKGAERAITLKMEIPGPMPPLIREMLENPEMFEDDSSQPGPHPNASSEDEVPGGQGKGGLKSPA
Sequence of Retinoic acid receptor alpha (Homo sapiens) (P10276 whole entry, looked up, the tested form may be a part): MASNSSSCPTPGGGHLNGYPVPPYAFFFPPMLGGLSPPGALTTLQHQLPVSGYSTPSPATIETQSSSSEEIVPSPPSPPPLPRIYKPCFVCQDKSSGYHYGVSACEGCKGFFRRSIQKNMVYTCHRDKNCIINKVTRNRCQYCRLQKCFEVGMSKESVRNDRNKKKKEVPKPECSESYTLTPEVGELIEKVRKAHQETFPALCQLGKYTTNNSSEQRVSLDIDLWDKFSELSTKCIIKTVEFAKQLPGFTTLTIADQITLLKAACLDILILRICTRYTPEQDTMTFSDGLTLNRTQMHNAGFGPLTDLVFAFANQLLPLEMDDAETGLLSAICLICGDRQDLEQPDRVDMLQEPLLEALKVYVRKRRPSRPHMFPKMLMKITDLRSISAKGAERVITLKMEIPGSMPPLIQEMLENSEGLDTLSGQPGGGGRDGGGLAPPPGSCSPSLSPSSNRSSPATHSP

O=[N+]([O-])c1ccc2c3c(cccc13)CC2
active: [5] 22.7 µM | [6] 2.41 µM | [9] 27.5 µM | [14] 13.7 µM
not listed: [16] | [17] | [18] | [19]
inactive: all other assays above

CCC(C)c1cccc(C(C)CC)c1O (configuration not stated)
active: [9] 26.3 µM
inactive: [16] | [2] | [3] | [5] | [7] | [17] | [8] | [10]

OCC(O)CCl (configuration not stated)
inactive: [16] | [5] | [6] | [18] | [8]

COc1ccccc1OC
inactive: [16] | [2] | [5] | [6] | [18] | [17] | [8] | [9]

CCN(CC)C(=O)Cl
inactive: [16] | [5] | [18] | [9]

CCC(=O)c1ccccc1
inactive: [16] | [5] | [18] | [8] | [10]

Nc1ccc(Cl)cc1C(=O)c1ccccc1
active: [5] 25.8 µM | [6] 10.5 µM | [9] 21.9 µM
inactive: [16] | [17] | [8] | [10]

Clc1ccc(C2(Cn3cncn3)CC(Br)CO2)c(Cl)c1 (configuration not stated)
inactive: [16] | [10]
active: [6] 0.762 µM

CCSC(C)CC1CC(=O)C(C(CC)=NOC/C=C/Cl)=C(O)C1 (configuration not stated)
active: [5] 35.3 µM | [6] 7.44 µM
not listed: [2] | [9] | [14] | [16] | [17] | [18] | [19]
inactive: all other assays above

OCc1ccco1
inactive: [1] | [6] | [18] | [17] | [8] | [11] | [12] | [13] | [15]
active: [4] 19.8 µM | [5] 39.7 µM

O=P(O)(O)CN(CP(=O)(O)O)CP(=O)(O)O
inactive: [16] | [3] | [7] | [18] | [17] | [8] | [9] | [10]

CCCCP(CCCC)CCCC
inactive: [16] | [18] | [8] | [10]
active: [6] 7.21 µM

CCOP(=S)(OCC)SCSP(=S)(OCC)OCC
active: [6] 0.168 µM | [9] 12.4 µM
not listed: [14] | [16] | [18] | [19]
inactive: all other assays above

Cc1cc(Cl)ccc1O[C@H](C)C(=O)O
inactive: [16] | [18]
active: [5] 37.4 µM

CC1(C)CCC(Cc2ccc(Cl)cc2)C1(O)Cn1cncn1 (configuration not stated)
inactive: [16] | [5] | [8] | [10]

O=[N+]([O-])c1ccc(O)c([N+](=O)[O-])c1
not listed: [6] | [7] | [9] | [14] | [16] | [17] | [18]
inactive: all other assays above

CC(=O)c1cc(C(C)(C)C)cc2c1CCC2(C)C
inactive: [16] | [5]
active: [6] 5.5 µM | [8] 3.52 µM | [9] 0.446 µM

ClCc1cccnc1
active: [5] 51.8 µM
inactive: [16] | [6] | [18] | [8] | [9] | [10]

COP(=O)(OC)OC
inactive: [6] | [18] | [17] | [10]

CN(C)P(=O)(N(C)C)N(C)C
inactive: [3] | [5] | [6] | [10]

C=CC#N
inactive: [5] | [10]

NNC(=S)NN
inactive: [5] | [8] | [9] | [10]
